Bioassay records deposited in PubChem by NMMLSC.
Only some compounds are listed: those with a hit (about 1.2% of all), similar ones and a draw of the others.
Avidin fluor: green autofluorescence of compounds with avidin beads – biophysical, 488/530 nm, flow cytometry, artefact control, profiling panel; compound fluorescence 488/530 nm; active compounds read high; 220,000 compounds, 0.38% hits; fluorescence (KMESF) at 10 µM; in the data active means fluorescence above about 47
GSH bead fluor: compound fluorescence on glutathione beads, profiling panel, artefact control, biophysical, 488/530 nm, flow cytometry. GSH beads flow cytometry, compound fluorescence 488/530 nm; active compounds read high. fluorescence (KMESF) at 10 µM. 190,000 compounds, 0.25% hits; in the data active means fluorescence above about 89;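 further: glutathione beads carrying GST-tagged Bcl family fusion proteins plus one bare bead set; values are compound well signal with DMSO vehicle wells as background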
RGS7-Gao reg: RGS7-Galphao binding modulators, primary screen, biochemical, multiplexed bead flow cytometry. actives lie on both sides. 220,000 compounds, 0.35% hits. AID 1439, 2008. binding response (% of control), % at 10 µM; in the data active means binding response below about 49% or above about 150%; inconclusive means no clear call, values can overlap the other calls; inactive means in between;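 further: fluorescent Galphao held in activated GDP-AlF4 state binding bead-coupled RGS7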
Target sequence (P09471 whole entry, looked up): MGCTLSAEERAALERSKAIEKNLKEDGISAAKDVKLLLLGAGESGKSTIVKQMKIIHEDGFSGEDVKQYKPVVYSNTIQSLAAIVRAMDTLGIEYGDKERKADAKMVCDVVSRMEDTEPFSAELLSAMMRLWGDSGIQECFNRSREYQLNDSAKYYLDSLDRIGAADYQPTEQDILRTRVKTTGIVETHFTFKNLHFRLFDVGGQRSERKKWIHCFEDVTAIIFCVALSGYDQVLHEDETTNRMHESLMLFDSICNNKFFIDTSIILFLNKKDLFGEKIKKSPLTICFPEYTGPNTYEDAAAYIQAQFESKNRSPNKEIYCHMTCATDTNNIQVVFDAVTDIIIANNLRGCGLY
RGS8-Gao: RGS8-Galphao binding modulators, primary screen, biochemical, multiplexed bead flow cytometry. actives lie on both sides. Guanine nucleotide-binding protein G(o) subunit alpha (Homo sapiens), P09471. 220,000 compounds, 0.34% hits. response (percent of control binding), % at 10 µM. AID 1423, 2008; in the data active means response below about 60% or above about 140%; inactive means in between;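 further: Galphao activated as the GDP aluminium fluoride complex binding bead-coupled RGS8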
RGS4-Gao reg: modulators of RGS4 binding to Galphao, primary screen, biochemical, multiplexed bead flow cytometry; 220,000 compounds, 0.33% hits; AID 1415, 2008; Guanine nucleotide-binding protein G(o) subunit alpha (Homo sapiens), P09471; binding response (% of control), % at 10 µM; actives lie on both sides; in the data active means binding response below about 49% or above about 150%; inactive means in between;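 further: fluorescent Galphao activated with aluminum fluoride binding bead-coupled RGS4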
RGS16-Gao HTS: modulators of RGS16 binding to Galphao, primary screen, biochemical, human proteins, multiplexed bead flow cytometry | Regulator of G-protein signaling 16 (Homo sapiens) + Guanine nucleotide-binding protein … | bead-based flow cytometry RGS16-Galphao binding, fluorescence; actives lie on both sides | binding response (% of control), % at 10 µM | 220,000 compounds, 0.38% hits;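 further: Galphao activated by GDP with aluminum fluoride before binding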
RGS4-Gao HTS: modulators of RGS–Galpha-o binding, primary screen, biochemical, multiplexed beads, flow cytometry, RGS4/7/8/16/19 | RGS4–Galpha-o binding response, % at 10 µM | AID 1504, 2009 | multiplexed bead flow cytometry | 1,600 compounds, 99% hits | shares compounds with RGS16-Gao HTS;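 further: fluorescently labeled Galpha-o bound to GDP with aluminium fluoride binding biotinylated RGS beads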
Target sequence (P09471 whole entry, looked up): as above
Target sequence (P49798 whole entry, looked up): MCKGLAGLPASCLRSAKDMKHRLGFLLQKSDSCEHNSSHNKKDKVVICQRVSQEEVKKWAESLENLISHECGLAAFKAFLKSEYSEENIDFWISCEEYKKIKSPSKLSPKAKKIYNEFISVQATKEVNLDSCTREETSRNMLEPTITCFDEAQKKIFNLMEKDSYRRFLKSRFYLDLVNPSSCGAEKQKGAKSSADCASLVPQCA
Biotin-avidin: disruption of biotin probe capture by avidin, counter-screen for RGS protein interaction modulators, biochemical, flow cytometry, bead-based; shares compounds with RGS16-Gao HTS; streptavidin beads, fluorescein-biotin binding; inhibition, % at 10 µM; 1,700 tested, under 10 active;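 active means inhibition above 50%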;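 further: median green fluorescence of gated singlet beads compared with DMSO control wells; 0% = DMSO wells and 100% = complete loss of bead fluorescence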
RGS8-Gao single: RGS8-Galphao binding modulators, confirmation, biochemical, multiplexed bead flow cytometry, single concentration. shares compounds with RGS16-Gao HTS. AID 1836, 2009. binding response (% of control), % at 10 µM. bead-based flow cytometry RGS8-Galphao binding, fluorescence; actives lie on both sides. 1,700 compounds, 3% hits; in the data active means binding response below about 72% or above about 130%; inactive means in between;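 further: Galphao activated as GDP AlF4 complex before binding bead RGS8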
RGS7-Gao confirm: RGS7-Galphao binding modulators, confirmation, biochemical, multiplexed bead flow cytometry, single concentration; shares compounds with RGS16-Gao HTS; bead-based flow cytometry RGS7-Galphao binding; actives lie on both sides; response (percent of control binding), % at 10 µM; 1,700 compounds, 7.8% hits; AID 1837, 2009; in the data active means response below about 75% or above about 130%; inactive means in between;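 further: fluorescent Galphao activated with GDP and aluminum fluoride binding bead-coupled RGS7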
RGS16-Gao single: modulators of RGS16-Galphao protein binding, confirmation, biochemical, single concentration, multiplexed bead flow cytometry; shares compounds with RGS16-Gao HTS; bead-based flow cytometry; actives lie on both sides; response (% of control binding), % at 10 µM; 1,700 compounds, 4% hits; AID 1838, 2009; in the data active means response below about 74% or above about 130%; inactive means in between;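 further: Galphao activated as the GDP aluminium fluoride complex binding bead-coupled RGS16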
RGS4-Gao single: modulators of RGS4-Galphao protein binding, confirmation, biochemical, single concentration, multiplexed bead flow cytometry | shares compounds with RGS16-Gao HTS | actives lie on both sides | binding response (% of control), % at 10 µM | 1,700 compounds, 4% hits | AID 1840, 2009; in the data active means binding response below about 74% or above about 130%; inactive means in between
RGS19-Gao single: regulators of RGS19-Galphao binding, confirmation, biochemical, single point, multiplexed bead flow cytometry | response (percent of control binding), % at 10 µM | shares compounds with RGS16-Gao HTS | bead-based flow cytometry RGS19-Galphao binding; actives lie on both sides | 1,700 compounds, 5% hits; in the data active means response below about 50% or above about 160%; inactive means in between;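 further: 100% = no compound control and 0% = blank background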
An asterisk follows results filed as active; ? = inconclusive; · = not tested or not shown; [ ] = another dose, or the depositor's remark. Unless noted, how the calls were made is not given here.

SMILES	Avidin fluor	GSH bead fluor	RGS7-Gao reg	RGS8-Gao	RGS4-Gao reg	RGS16-Gao HTS	RGS4-Gao HTS	Biotin-avidin	RGS8-Gao single	RGS7-Gao confirm	RGS16-Gao single	RGS4-Gao single	RGS19-Gao single
CCC(=O)Nc1cc(=O)[nH]c2nc(-c3ccc(Cl)cc3)nn12	9	·	?	103.7	106.7	105.2	·	·	·	·	·	·	·
Nc1c(C(=O)Nc2ccc(F)cc2)sc(=S)n1-c1ccccc1F	7	21	98.1	85.9	98.1	90.3	·	·	·	·	·	·	·
CCCCN(C)C(=O)c1cc2cc([N+](=O)[O-])cc(OC)c2oc1=O	18	11	97.3	102.8	101.1	104.4	·	·	·	·	·	·	·
Cc1ccc2c(C(=O)CN3CCN(c4ccccc4)CC3)c(C)[nH]c2c1	5	24	99.0	98.8	96.6	98.5	·	·	·	·	·	·	·
CC(=O)Oc1ccc2c(=O)c(Oc3ccccc3)c(C)oc2c1OC(C)=O	3	21	42.6*	53.7*	48.8*	-3.1	·	-1.0	96.2	94.4	93.5	95.0	93.4
CC(C)N(CC#CCC(O)(c1ccccc1)c1ccccc1)C(C)C	2	7	97.9	101.8	101.0	97.8	·	·	·	·	·	·	·
CCC(C)(C)n1nnnc1CN1CCSCC1	2	34	129.4	125.3	158.4*[activator]	-49.0	·	2.3	102.0	103.5	100.5	102.7	96.5
O=C(Cc1ccc(-n2c(=O)c3sccc3n(CC(=O)Nc3ccccc3F)c2=O)cc1)NCc1ccco1	11	12	96.7	100.6	100.7	98.8	·	·	·	·	·	·	·
COc1ccc(C(=O)Cc2ccc(OC)c(OC)c2)cc1	·	37	·	·	·	·	·	-0.7	101.0	98.5	104.2	101.3	106.8
O=C(Nc1ccc(Cl)cc1)Nc1csc([N+](=O)[O-])c1	6	·	?	101.8	100.5	99.0	·	·	·	·	·	·	·
Cc1ccc(C)c(CN2CCNC2=O)c1	1	16	15.2*	13.3*	20.3*	7.9*	·	-0.1	94.2	92.3	92.9	94.6	82.1
CCSc1ccccc1C(=O)NCc1cccnc1	22	25	81.2	59.0*	94.1	100.6	94.1*	-1.4	99.6	67.4*	90.2	73.5*	84.6
COc1cc(OC)c(N(C)S(=O)(=O)c2cccc(C(=O)OCC(=O)c3c[nH]c4ccccc34)c2)cc1Cl	1	13	92.2	75.0	89.2	23.6*	89.2*	0.1	111.2	113.8	111.9	109.0	130.3
Cc1cc(C)c(NS(=O)(=O)c2ccc(NC(=O)/C=C/C(=O)O)cc2)c(C)c1	-3	9	-0.2*	12.0*	9.7*	1.1*	·	0.9	98.4	97.4	97.7	99.3	108.8
COc1ccccc1NC(=O)c1ccc(NS(=O)(=O)c2ccc(F)c(Cl)c2)cc1	9	16	99.6	104.5	103.1	113.3	·	·	·	·	·	·	·
CC(C)Sc1nc2ccc(N3C(=O)C4CCCCC4C3=O)cc2s1 (configuration not stated)	2	10	88.5	65.4	88.3	20.7*	88.3*	-4.0	113.8	108.4	120.5	106.9	115.8
COc1ccc(NC2(c3ccc(Cl)cc3)C(=O)c3ccccc3C2=O)cc1	10	8	100.0	101.4	98.5	100.3	·	·	·	·	·	·	·
COc1ccc(N2CCN(CC(=O)NCc3ccccc3)CC2)cc1	9	18	101.6	98.8	98.3	100.9	·	·	·	·	·	·	·
CC(C)c1ccc(N2CC(C)(C)C2=O)cc1	8	15	96.5	100.1	98.8	99.3	·	·	·	·	·	·	·
CCCCOCCCNC1=NCCCCC1	13	10	89.8	86.4	86.9	-10.6*	86.9*	·	·	·	·	·	·
CCN1CCN(C(=O)C2CCN(S(=O)(=O)c3cccc4cccnc34)CC2)CC1	13	20	114.6	120.1	103.7	192.1*[activator]	103.7*	-1.1	100.8	100.1	104.7	102.7	103.1
CCn1c(C)cc(/C=C2\SC(=O)N(CC(=O)Nc3ccc(C)c(C)c3)C2=O)c1C	-2	14	-27.5*	6.0*	-95.2*	-94.8*	·	-1.4	100.5	91.8	96.7	97.8	95.5
C/C(=N\NC(=O)CSCc1ccc(Cl)cc1)c1ccc2c(c1)OCCO2	3	22	100.8	99.2	104.0	103.0	·	·	·	·	·	·	·
COc1ccc(CC(=O)OCC(=O)NCc2ccccc2Cl)cc1OC	22	15	161.5*[activator]	159.0*[activator]	160.3*[activator]	175.8*[activator]	·	-0.5	104.0	95.5	104.4	96.6	98.9
